Measurements from the supplement of paper PMC8728848.
The entries come from a sample that favours the strongest signals as a whole.

What was measured:
Experiment in all cases: glycan array binding signal (z-score within array); higher = stronger binding
Conditions in all cases: glycan notation: IUPAC condensed, linker removed
[1] = target: Fuc(a1-2)Gal(b1-3)[Fuc(a1-4)]GlcNAc(b1-2)Man(a1-3)[Fuc(a1-2)Gal(b1-3)[Fuc(a1-4)]GlcNAc(b1-2)Man(a1-6)]Man(b1-4)GlcNAc(b1-4)GlcNAc
Summary of the method: (§1)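 Glycan array binding is given as a within-array Z-score, which can be read as non-binding when negative. The arrays, 3228 of them, came from the Consortium for Functional Glycomics database and were retained only where the protein sequence was available. Z-scores were averaged across arrays of the same protein sequence at different concentrations or buffers and across linkers.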

[2] = target: Fuc(a1-2)Gal(b1-3)[Fuc(a1-4)]GlcNAc(b1-3)[Fuc(a1-3)[Gal(b1-4)]GlcNAc(b1-6)]Gal(b1-4)Glc
Summary of the method: as §1

[3] = target: Fuc(a1-2)Gal(b1-4)[Fuc(a1-3)]GlcNAc(b1-3)Gal(b1-4)[Fuc(a1-3)]GlcNAc(b1-3)Gal(b1-4)[Fuc(a1-3)]GlcNAc
Summary of the method: as §1

[4] = target: Fuc(a1-2)Gal(b1-4)[Fuc(a1-3)]GlcNAc(b1-3)GalNAc
Summary of the method: as §1

Fuc(a1-2)Gal6S(b1-4)Glc = target: Fuc(a1-2)Gal6S(b1-4)Glc
Summary of the method: as §1

[5] = target: Fuc(a1-2)[Gal(a1-4)]Gal(b1-4)GlcNAc
Summary of the method: as §1

[6] = target: Fuc(a1-2)[GalNAc(a1-3)]Gal(b1-3)GalNAc(a1-3)[Fuc(a1-2)]Gal(b1-4)GlcNAc
Summary of the method: as §1

[7] = target: Fuc(a1-2)[GalNAc(a1-3)]Gal(b1-3)GlcNAc(b1-3)GalNAc
Summary of the method: as §1

[8] = target: Fuc(a1-2)[GalNAc(a1-3)]Gal(b1-4)[Fuc(a1-3)]GlcNAc(b1-3)GalNAc
Summary of the method: as §1

[9] = target: Fuc(a1-3)[Gal(b1-4)]GlcNAc(b1-6)GalNAc
Summary of the method: as §1

[10] = target: Gal(a1-3)Gal(b1-3)GlcNAc(b1-2)Man(a1-3)[Gal(a1-3)Gal(b1-3)GlcNAc(b1-2)Man(a1-6)]Man(b1-4)GlcNAc(b1-4)GlcNAc
Summary of the method: as §1

[11] = target: Gal(a1-3)Gal(b1-4)[Fuc(a1-3)]GlcNAc(b1-2)Man(a1-3)[Gal(a1-3)Gal(b1-4)[Fuc(a1-3)]GlcNAc(b1-2)Man(a1-6)]Man(b1-4)GlcNAc(b1-4)GlcNAc
Summary of the method: as §1

[12] = target: Gal(b1-3)GlcNAc(b1-3)Gal(b1-3)GlcNAc
Summary of the method: as §1

[13] = target: Gal(b1-3)[Fuc(a1-4)]GlcNAc(b1-3)Gal(b1-4)[Fuc(a1-3)]GlcNAc
Summary of the method: as §1

[14] = target: Gal(b1-3)[Neu5Ac(a2-6)]GalNAc
Summary of the method: as §1

[15] = target: Gal(b1-4)GalNAc(a1-3)[Fuc(a1-2)]Gal(b1-4)GlcNAc
Summary of the method: as §1

[16] = target: Gal(b1-4)GlcNAc(b1-2)[Gal(b1-4)GlcNAc(b1-6)]Man(a1-6)[Gal(b1-4)GlcNAc(b1-2)Man(a1-3)]Man(b1-4)GlcNAc(b1-4)GlcNAc
Summary of the method: as §1

[17] = target: Gal(b1-4)GlcNAc(b1-2)[Gal(b1-4)GlcNAc(b1-6)]Man(a1-6)[GlcNAc(b1-4)][Gal(b1-4)GlcNAc(b1-2)Man(a1-3)]Man(b1-4)GlcNAc(b1-4)GlcNAc
Summary of the method: as §1

[18] = target: Gal(b1-4)GlcNAc(b1-3)Gal(b1-4)[Fuc(a1-3)GlcNAc(b1-6)]Gal(b1-4)Glc
Summary of the method: as §1

[19] = target: Gal(b1-4)GlcNAc(b1-3)[Gal(b1-4)GlcNAc(b1-6)]Gal(b1-4)GlcNAc
Summary of the method: as §1

Gal3S(b1-4)GlcNAc6S = target: Gal3S(b1-4)GlcNAc6S
Summary of the method: as §1

[20] = target: Gal3S(b1-4)[Fuc(a1-3)]Glc
Summary of the method: as §1

[21] = target: Gal3S(b1-4)[Fuc(a1-3)]Glc6S
Summary of the method: as §1

Gal3S4S(b1-4)GlcNAc = target: Gal3S4S(b1-4)GlcNAc
Summary of the method: as §1

Gal3S6S(b1-4)GlcNAc6S = target: Gal3S6S(b1-4)GlcNAc6S
Summary of the method: as §1

[22] = target: GalNAc(b1-3)Gal(a1-4)Gal(b1-4)GlcNAc
Summary of the method: as §1

Glc(a1-6)Glc(a1-6)Glc = target: Glc(a1-6)Glc(a1-6)Glc
Summary of the method: as §1

[23] = target: GlcNAc(a1-4)Gal(b1-4)GlcNAc(b1-3)Gal(b1-4)[Fuc(a1-3)]GlcNAc(b1-3)Gal(b1-4)[Fuc(a1-3)]GlcNAc
Summary of the method: as §1

[24] = target: GlcNAc(b1-2)[GlcNAc(b1-4)]Man(a1-3)[GlcNAc(b1-4)][GlcNAc(b1-2)Man(a1-6)]Man(b1-4)GlcNAc(b1-4)GlcNAc
Summary of the method: as §1

[25] = target: GlcNAc(b1-2)[GlcNAc(b1-6)]Man(a1-6)[GlcNAc(b1-2)Man(a1-3)]Man(b1-4)GlcNAc(b1-4)GlcNAc
Summary of the method: as §1

[26] = target: GlcNAc(b1-4)[GlcNAc(b1-6)]GalNAc
Summary of the method: as §1

[27] = target: Neu5Ac(a2-3)Gal(b1-3)GlcNAc6S
Summary of the method: as §1

[28] = target: Neu5Ac(a2-3)Gal(b1-4)GlcNAc(b1-3)Gal
Summary of the method: as §1

[29] = target: Neu5Ac(a2-3)Gal(b1-4)GlcNAc(b1-6)[Neu5Ac(a2-3)Gal(b1-3)]GalNAc
Summary of the method: as §1

[30] = target: Neu5Ac(a2-3)Gal(b1-4)[Fuc(a1-3)]GlcNAc(b1-3)GalNAc
Summary of the method: as §1

[31] = target: Neu5Ac(a2-3)Gal(b1-4)[Fuc(a1-3)]GlcNAc(b1-6)[Gal(b1-3)]GalNAc
Summary of the method: as §1

[32] = target: Neu5Ac(a2-3)[Neu5Ac(a2-6)]GalNAc
Summary of the method: as §1

[33] = target: Neu5Ac(a2-6)Gal(b1-4)GlcNAc(b1-2)Man(a1-3)[GlcNAc(b1-2)Man(b1-4)GlcNAc(b1-2)Man(a1-6)]Man(b1-4)GlcNAc(b1-4)GlcNAc
Summary of the method: as §1

[34] = target: Neu5Ac(a2-6)Gal(b1-4)GlcNAc(b1-3)Gal(b1-3)GlcNAc
Summary of the method: as §1

Neu5Ac(a2-6)GalNAc = target: Neu5Ac(a2-6)GalNAc
Summary of the method: as §1

[35] = target: Neu5Ac(a2-8)Neu5Ac(a2-3)[GalNAc(b1-4)]Gal(b1-4)Glc
Summary of the method: as §1

Neu5Ac(b2-6)GalNAc = target: Neu5Ac(b2-6)GalNAc
Summary of the method: as §1

[36] = target: Neu5Gc(a2-6)Gal(b1-4)GlcNAc
Summary of the method: as §1

B1: GNAT (Pseudomonas aeruginosa), Q9HV14 (protein)
chain: MQLSHRPAETGDLETVAGFPQDRDELFYCYPKAIWPFSVAQLAAAIAERRGSTVAVHDGQVLGFANFYQWQHGDFCALGNMMVAPAARGLGVARYLIGVMENLAREQYKARLMKISCFNANAAGLLLYTQLGYQPRAIAERHDPDGRRVALIQMDKPLEP
glycan array binding signal (z-score) [1]: 2.54
glycan array binding signal (z-score) [2]: -0.247
glycan array binding signal (z-score) [3]: -0.411
glycan array binding signal (z-score) [4]: 4.04
glycan array binding signal (z-score) (Fuc(a1-2)Gal6S(b1-4)Glc): -0.374
glycan array binding signal (z-score) [5]: -0.398
glycan array binding signal (z-score) [6]: -0.345
glycan array binding signal (z-score) [7]: 5.4
glycan array binding signal (z-score) [8]: 4.86
glycan array binding signal (z-score) [9]: 5.07
glycan array binding signal (z-score) [10]: 2.69
glycan array binding signal (z-score) [11]: 4.4
glycan array binding signal (z-score) [12]: 0.929
glycan array binding signal (z-score) [13]: -0.315
glycan array binding signal (z-score) [14]: 0.421
glycan array binding signal (z-score) [15]: -0.14
glycan array binding signal (z-score) [16]: 1.21
glycan array binding signal (z-score) [17]: -0.222
glycan array binding signal (z-score) [18]: 0.293
glycan array binding signal (z-score) [19]: -0.269
glycan array binding signal (z-score) (Gal3S(b1-4)GlcNAc6S): -0.322
glycan array binding signal (z-score) [20]: -0.301
glycan array binding signal (z-score) [21]: 6.54
glycan array binding signal (z-score) (Gal3S4S(b1-4)GlcNAc): -0.461
glycan array binding signal (z-score) (Gal3S6S(b1-4)GlcNAc6S): -0.379
glycan array binding signal (z-score) [22]: -0.284
glycan array binding signal (z-score) (Glc(a1-6)Glc(a1-6)Glc): -0.33
glycan array binding signal (z-score) [23]: 3.72
glycan array binding signal (z-score) [24]: -0.318
glycan array binding signal (z-score) [25]: -0.257
glycan array binding signal (z-score) [26]: -0.407
glycan array binding signal (z-score) [27]: -0.165
glycan array binding signal (z-score) [28]: -0.403
glycan array binding signal (z-score) [29]: -0.097
glycan array binding signal (z-score) [30]: 2.77
glycan array binding signal (z-score) [31]: 5.03
glycan array binding signal (z-score) [32]: -0.405
glycan array binding signal (z-score) [33]: -0.293
glycan array binding signal (z-score) [34]: -0.3
glycan array binding signal (z-score) (Neu5Ac(a2-6)GalNAc): -0.404
glycan array binding signal (z-score) [35]: -0.165
glycan array binding signal (z-score) (Neu5Ac(b2-6)GalNAc): -0.413
glycan array binding signal (z-score) [36]: -0.437
